Assay results taken from PubChem BioAssay.
Active and inactive are the calls of the source.

Tests used:
[1] = binders of probe aFSTL3 on microarray, primary screen, stem cell growth factor project, biochemical, small-molecule microarray, fluorescence 635/667 (AID 1064); details: higher = more signal;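 also: measures binding of the biotinylated anti-FSTL3 antibody to printed compounds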
[2] = binders from COS7 lysate, DM2A8 probe, primary screen, torsin A project, cell lysate, small-molecule microarray, fluorescence 635/667 (AID 1065); details: higher = more signal, COS7 lysate expressing mutant human TOR1A
[3] = binders of probe aFGF2 on microarray, primary screen, stem cell growth factor project, biochemical, small-molecule microarray, fluorescence 635/667 (AID 1067); details: higher = more signal;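 also: measures binding of biotinylated aFGF2 protein to printed compounds on slides; z-score merges feature fluorescence and signal-to-noise across triplicate slides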
[4] = binders of probe aFGF10 on microarray, primary screen, stem cell growth factor project, biochemical, small-molecule microarray, fluorescence 635/667 (AID 1071); details: higher = more signal;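 also: score merges 667 nm spot intensity and signal to noise from triplicate slides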
[5] = molecular target: Neurogenic locus notch homolog protein 2 (Homo sapiens) (UniProt Q04721); assay: Notch2 binders on small-molecule microarrays, primary screen, biochemical, small-molecule microarray, 635 nm fluorescence, stem cell growth factors (AID 1073); details: Notch2 binding, higher = more signal
Sequence of Neurogenic locus notch homolog protein 2 (Homo sapiens) (Q04721 whole entry, looked up, canonical isoform): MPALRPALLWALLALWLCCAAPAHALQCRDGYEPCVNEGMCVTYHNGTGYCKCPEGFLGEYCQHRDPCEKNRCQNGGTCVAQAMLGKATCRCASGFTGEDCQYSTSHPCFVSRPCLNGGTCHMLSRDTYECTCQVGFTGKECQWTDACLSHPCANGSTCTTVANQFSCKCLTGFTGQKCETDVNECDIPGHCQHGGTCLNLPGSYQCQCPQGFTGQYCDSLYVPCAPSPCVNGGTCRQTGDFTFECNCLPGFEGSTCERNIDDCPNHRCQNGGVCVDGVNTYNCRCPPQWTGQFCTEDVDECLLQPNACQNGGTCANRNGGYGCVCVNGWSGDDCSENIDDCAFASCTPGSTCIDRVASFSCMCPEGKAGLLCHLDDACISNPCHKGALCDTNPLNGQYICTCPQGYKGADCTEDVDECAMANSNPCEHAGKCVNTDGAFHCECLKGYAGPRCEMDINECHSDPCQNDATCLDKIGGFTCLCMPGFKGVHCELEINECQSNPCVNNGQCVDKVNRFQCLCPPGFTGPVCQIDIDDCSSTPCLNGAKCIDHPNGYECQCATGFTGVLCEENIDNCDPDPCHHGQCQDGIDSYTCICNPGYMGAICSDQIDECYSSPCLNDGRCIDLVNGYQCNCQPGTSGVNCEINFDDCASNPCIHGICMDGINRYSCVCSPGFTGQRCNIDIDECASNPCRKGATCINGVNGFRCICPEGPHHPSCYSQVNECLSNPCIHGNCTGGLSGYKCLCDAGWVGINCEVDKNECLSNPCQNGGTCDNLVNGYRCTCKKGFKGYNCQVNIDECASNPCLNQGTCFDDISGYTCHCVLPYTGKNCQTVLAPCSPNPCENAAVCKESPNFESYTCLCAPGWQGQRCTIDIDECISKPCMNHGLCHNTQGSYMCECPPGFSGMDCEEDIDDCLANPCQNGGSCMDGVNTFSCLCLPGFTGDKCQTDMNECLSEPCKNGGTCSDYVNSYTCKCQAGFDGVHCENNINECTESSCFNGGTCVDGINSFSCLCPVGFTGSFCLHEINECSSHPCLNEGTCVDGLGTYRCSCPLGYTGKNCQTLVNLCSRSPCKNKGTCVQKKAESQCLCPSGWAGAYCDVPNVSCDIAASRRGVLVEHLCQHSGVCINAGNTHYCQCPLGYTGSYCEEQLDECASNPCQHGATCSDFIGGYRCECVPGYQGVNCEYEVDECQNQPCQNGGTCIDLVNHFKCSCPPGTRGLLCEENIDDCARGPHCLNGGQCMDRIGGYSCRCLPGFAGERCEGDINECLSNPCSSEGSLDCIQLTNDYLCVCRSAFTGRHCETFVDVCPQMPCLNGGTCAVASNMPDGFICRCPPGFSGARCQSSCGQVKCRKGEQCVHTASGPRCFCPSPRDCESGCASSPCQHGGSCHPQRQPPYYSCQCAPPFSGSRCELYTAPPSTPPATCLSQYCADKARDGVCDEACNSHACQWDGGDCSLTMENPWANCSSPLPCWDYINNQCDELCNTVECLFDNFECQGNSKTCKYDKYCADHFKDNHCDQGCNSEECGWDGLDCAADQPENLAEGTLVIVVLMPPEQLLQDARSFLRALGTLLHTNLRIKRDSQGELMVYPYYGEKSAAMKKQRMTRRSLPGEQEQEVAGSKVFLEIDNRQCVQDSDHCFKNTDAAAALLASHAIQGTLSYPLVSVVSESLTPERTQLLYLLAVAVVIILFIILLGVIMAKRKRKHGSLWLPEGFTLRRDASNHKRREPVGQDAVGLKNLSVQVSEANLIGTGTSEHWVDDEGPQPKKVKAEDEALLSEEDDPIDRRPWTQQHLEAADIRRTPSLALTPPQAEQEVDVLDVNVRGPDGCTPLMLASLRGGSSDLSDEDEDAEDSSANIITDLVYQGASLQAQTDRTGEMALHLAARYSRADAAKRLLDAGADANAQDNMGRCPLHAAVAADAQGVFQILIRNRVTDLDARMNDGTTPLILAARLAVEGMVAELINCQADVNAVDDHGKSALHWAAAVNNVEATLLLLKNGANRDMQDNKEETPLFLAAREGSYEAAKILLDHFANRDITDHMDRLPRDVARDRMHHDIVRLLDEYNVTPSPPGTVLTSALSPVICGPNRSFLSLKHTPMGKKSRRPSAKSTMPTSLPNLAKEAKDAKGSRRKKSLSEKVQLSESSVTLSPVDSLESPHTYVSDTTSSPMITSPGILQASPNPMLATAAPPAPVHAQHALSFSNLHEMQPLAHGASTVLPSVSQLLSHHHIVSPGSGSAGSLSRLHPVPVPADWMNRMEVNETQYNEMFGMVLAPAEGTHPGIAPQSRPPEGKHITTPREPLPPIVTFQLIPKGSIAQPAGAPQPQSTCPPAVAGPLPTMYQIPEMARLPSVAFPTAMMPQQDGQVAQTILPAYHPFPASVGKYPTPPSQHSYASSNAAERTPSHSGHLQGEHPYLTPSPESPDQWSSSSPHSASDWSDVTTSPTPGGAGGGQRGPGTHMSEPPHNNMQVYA

[6] = molecular target: Pro-neuregulin-1, membrane-bound isoform (Homo sapiens) (UniProt Q02297); assay: NRG1 binders on small-molecule microarrays, primary screen, psychiatric disease protein project, biochemical, small-molecule microarray, fluorescence 635/667 (AID 1075); details: NRG1 binding, 635 nm fluorescence, higher = more signal;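 also: score combines 667 nm spot fluorescence with signal to noise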
Sequence of Pro-neuregulin-1, membrane-bound isoform (Homo sapiens) (Q02297 whole entry, looked up, the tested form may be a part, canonical isoform): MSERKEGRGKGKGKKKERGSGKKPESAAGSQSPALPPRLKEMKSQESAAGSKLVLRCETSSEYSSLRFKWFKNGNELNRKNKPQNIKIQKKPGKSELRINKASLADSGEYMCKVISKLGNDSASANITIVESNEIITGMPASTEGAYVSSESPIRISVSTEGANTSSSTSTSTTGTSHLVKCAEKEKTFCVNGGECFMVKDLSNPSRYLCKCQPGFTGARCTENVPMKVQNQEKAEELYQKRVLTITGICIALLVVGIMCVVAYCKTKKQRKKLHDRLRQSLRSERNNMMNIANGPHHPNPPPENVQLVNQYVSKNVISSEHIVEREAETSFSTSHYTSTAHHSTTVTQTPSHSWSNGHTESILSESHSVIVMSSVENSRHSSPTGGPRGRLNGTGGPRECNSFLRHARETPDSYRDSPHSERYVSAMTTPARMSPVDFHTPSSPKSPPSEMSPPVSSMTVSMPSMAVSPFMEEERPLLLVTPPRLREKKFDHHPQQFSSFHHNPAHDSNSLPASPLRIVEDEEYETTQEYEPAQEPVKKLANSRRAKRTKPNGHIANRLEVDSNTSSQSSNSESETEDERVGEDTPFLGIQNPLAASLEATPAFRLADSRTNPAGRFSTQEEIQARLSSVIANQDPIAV

[7] = system: Neuregulin-1 EGF-like domain; assay: binders of neuregulin-1 EGF-like domain, primary screen, biochemical, small-molecule microarray, 635 nm fluorescence (AID 1081); details: small-molecule microarray binding, higher = more signal;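 also: binding of the protein to compounds printed on small-molecule microarray slides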
[8] = FRG1 promoter luciferase signal modulators, primary screen, FRG1 inhibition for FSHD, cell-based, C2C12 myotubes, firefly/Renilla luciferase, luminescence (AID 1084); details: higher = more signal, called active from +8 up or from −8 down
[9] = binders of probe aFST on microarray, primary screen, stem cell growth factor project, biochemical, small-molecule microarray, fluorescence 635/667 (AID 1086); details: higher = more signal;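 also: score merges 667 nm fluorescence with signal-to-noise of each printed compound spot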
[10] = binders of probe aHhip on microarray, primary screen, stem cell growth factor project, biochemical, small-molecule microarray, fluorescence 635/667 (AID 1087); details: higher = more signal;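 also: score merges spot fluorescence at 667nm with spot signal to noise ratio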

Structure (SMILES) | composite z-score [1] | composite z-score [2] | composite z-score [3] | composite z-score [4] | composite z-score [5] | composite z-score [6] | composite z-score [7] | z-score [8] | composite z-score [9] | composite z-score [10]
C=C(C)[C@@H]1CC=C(C(O)C2C=CC3C(=O)N(c4ccccc4)C(=O)C3N2Nc2ccccc2)CC1 (stereo not given in full) | 1.08 | 0.881 | 0.364 | 0.929 | 1.26 | 1.57 | 1.28 | -0.441 (inactive) | 1.54 | 1.07
C=CCN1C(=O)[C@@]2(Cc3ccccc31)N=C(c1ccc(OCCCO)cc1)O[C@H]2c1ccccc1 | 1.12 | 0.282 | 0.0085 | -0.112 | 1.01 | 1.24 | 1.23 | -2.07 (inactive) | 0.83 | -0.144
CC(C)C[C@@H]1NC(=O)[C@@H]2C[C@H](C(=O)NCc3ccc(F)cc3)[C@H](c3cccc(OCCO)c3)N2C1=O | 0.0163 | 0.297 | -0.0861 | 0.362 | -0.575 | -0.0212 | 1.32 | -0.148 (inactive) | -0.405 | -0.236
O=C(CS)NCCCCCCNC(=O)[C@@H]1C[C@@H]2C(=O)N[C@@H](Cc3ccccc3)C(=O)N2[C@@H]1c1cccc(OCCO)c1 | 0.0549 | 0.94 | 0.0589 | 0.956 | 1.08 | 0.659 | 1.23 | 3.09 (inactive) | 0.616 | -0.0994
COc1cc(NN2C(C(O)c3ccco3)C=CC3C(=O)N(c4ccccc4)C(=O)C32)cc(OC)c1OC (stereo not given) | -0.178 | -0.218 | -0.116 | 0.127 | 0.723 | 1.18 | 1.21 | 0.889 (inactive) | 0.162 | -0.0215
C=C(COC)/C(=C/C[C@@H](OC(C)=O)c1ccc(OCCO)cc1)c1cnc2ccccc2c1 | -0.123 | 0.093 | 0.0059 | 0.647 | 0.912 | 0.521 | 0.957 | -0.265 (inactive) | 0.253 | 0.0413
O=C1O[C@@H](c2ccccc2)[C@@H](c2ccccc2)N2[C@@H](c3ccccc3OCCO)[C@]3(C(=O)Nc4ccc(C#CC5=CCCCC5)cc43)[C@@H](C(=O)N3CCCCCCC3)[C@H]12 | 3.71 | 2.23 | 0.978 | 1.14 | 1.65 | 2.07 | 1.07 | -0.27 (inactive) | 3.59 | 3.84
COCCOC(=O)N1C(=O)[C@@]2(c3ccccc31)[C@H](c1ccccc1OCCO)N1[C@H](c3ccccc3)[C@H](c3ccccc3)OC(=O)[C@H]1[C@@H]2C(=O)N1CCN(c2ncccn2)CC1 | 0.0686 | 1.07 | -0.0629 | 0.0228 | 0.598 | 1.38 | 1.18 | -2.05 (inactive) | 0.152 | -0.0672
COCCOC(=O)N1C(=O)[C@@]2(c3ccccc31)[C@H](c1ccc(O)cc1)N1[C@H](c3ccccc3)[C@H](c3ccccc3)OC(=O)[C@H]1[C@@H]2C(=O)Nc1nc2ccccc2s1 | 0.161 | 0.912 | -0.0441 | 0.175 | 1.16 | 1.38 | 1.11 | -0.929 (inactive) | 0.5 | 0.0139
O=C1NC(=O)C2C1C=CC(C(O)c1cccs1)N2Nc1ccc(Cl)cc1Cl (stereo not given) | 0.709 | -0.232 | -0.0647 | 0.0409 | -0.0246 | 1.25 | 1.14 | 0.224 (inactive) | 0.0983 | -0.191
O=C(NCCN1CCOCC1)C1N=C(c2ccc(OCCCO)cc2)N(c2ccccc2)O1 (stereo not given) | 0.377 | 1.4 | 0.071 | 0.318 | 1.48 | 0.561 | 1.3 | 4.31 (inactive) | 0.524 | 0.075
COc1ccc(C#Cc2ccc3c(c2)[C@]2(C(=O)N3)[C@H](C(=O)NC[C@H](O)c3ccccc3)[C@H]3C(=O)O[C@H](c4ccccc4)[C@H](c4ccccc4)N3[C@@H]2c2ccc(O)cc2)cc1 | -0.384 | 0.736 | -0.0824 | 0.857 | 1.2 | 1.52 | 1.34 | 0.254 (inactive) | 0.243 | -0.201
[N-]=[N+]=NCc1ccccc1C[C@]1(C(N)=O)COC(c2ccc(OCCCO)cc2)=N1 | 0.293 | 2.02 | -0.0805 | -0.101 | 0.63 | 1.59 | 1.03 | -1.41 (inactive) | 0.847 | 0.154
CC(C)[Si]1(C(C)C)O[C@@H](c2ccccc2)c2cc(-c3ccc(-c4ccc(Cl)c(Cl)c4)o3)nc(-c3ccccc3)c21 | -0.104 | 0.291 | -0.0953 | -0.0933 | -0.0802 | 0.398 | -0.39 | 0.97 (inactive) | 0.0481 | -0.0645
CC(=O)NCCCC[C@@H]1NC(=O)[C@H]2C[C@@H](C(=O)NCCCCCCNC(=O)CS)[C@@H](c3ccc(O)cc3)N2C1=O | 0.993 | 1.42 | -0.0049 | 0.545 | -0.721 | 0.824 | 1.47 | 0.659 (inactive) | -0.555 | -0.108
C[N+](C)(C)CCCC[C@@H]1NC(=O)[C@H]2C[C@@H](C(=O)NCCCCCCNC(=O)CS)[C@@H](c3cccc(OCCO)c3)N2C1=O | 0.227 | 0.0439 | -0.172 | -0.83 | -1.34 | -0.861 | 0.439 | 0.816 (inactive) | -0.948 | -0.261
COC(=O)[C@@]1(Cc2ccccc2)N=C(c2ccc(OCCCO)cc2)O[C@H]1c1ccccc1 | 0.348 | 0.0099 | 0.0243 | 0.531 | -0.165 | 1.5 | 0.939 | -2.3 (inactive) | -0.053 | -0.169
C=CCNC(=O)[C@@H]1[C@H]2C(=O)O[C@H](c3ccccc3)[C@H](c3ccccc3)N2[C@H](c2ccc(O)cc2)[C@@]12C(=O)N(C(=O)OCCOC)c1ccc(C#CCNC(N)=O)cc12 | 0.2 | 0.383 | 0.0793 | 0.714 | 0.211 | 1.22 | 0.955 | -0.989 (inactive) | 1.15 | -0.311
COCCOC(=O)N1C(=O)[C@@]2(c3cc(C#CCC(C(=O)OC)C(=O)OC)ccc31)[C@H](c1ccccc1OCCO)N1[C@H](c3ccccc3)[C@H](c3ccccc3)OC(=O)[C@H]1[C@@H]2C(=O)N1CCN(c2ncccn2)CC1 | -0.266 | 0.273 | 0.137 | 0.432 | 0.986 | 1.32 | 1.2 | -0.796 (inactive) | 0.74 | 0.03
COC(=O)[C@@]1(Cc2ccc(F)cc2)[C@H]2c3cc(C(=O)N(C)C)n(Cc4ccc(Cl)c(C(F)(F)F)c4)c3C[C@H]2CN1C(=O)c1ccccc1 | 1.15 | 1.65 | -0.0355 | 0.215 | 1.74 | 1.83 | 1.31 | 1.3 (inactive) | 1.71 | -0.0296
CCN(CC)c1ccc(N2CC=CC34O[C@@H]5C=CCCOC(=O)C5[C@H]3C(=O)N(CCCCCCO)[C@@H]4C2=O)cc1 (stereo not given in full) | -0.16 | 0.345 | -0.16 | -0.286 | -0.439 | -0.173 | 1.6 | -0.959 (inactive) | -0.581 | -0.249
CCCc1cc2c(n1Cc1cc(F)cc(F)c1)C(C)C1CN(C(=O)c3ccccc3)C(C)(C(=O)OC)C21 (stereo not given) | 1.25 | 1.77 | 0.256 | 0.426 | 1.71 | 1.62 | 1.18 | 0.0046 (inactive) | 1.58 | 0.441
C=CCOC(=O)[C@H]1[C@@H]2C(=O)O[C@@H](c3ccccc3)[C@@H](c3ccccc3)N2[C@@H](c2ccc(OCCOC(=O)[C@H]3C[C@H]4C(=O)N[C@@H](CCCC[N+](C)(C)C)C(=O)N4[C@H]3c3ccc(O)cc3)cc2)[C@]12C(=O)Nc1ccc(I)cc12 | -0.301 | 1.33 | -0.0904 | -0.333 | -0.295 | 2.05 | 0.595 | 2.93 (inactive) | -0.333 | 0.6
OCCCC1=CC(c2cccs2)N(Cc2cc3c(cc2Br)OCO3)CC1 (stereo not given) | 0.235 | 0.457 | -0.124 | -0.0316 | -0.242 | 0.775 | 1.04 | -1.86 (inactive) | -0.0026 | -0.206
C=C(CCCC)/C(=C/C[C@H](OC(C)=O)c1ccccc1OCCO)c1cc(C(=O)OC)ccc1OC | -0.198 | -0.268 | -0.134 | 0.339 | -0.264 | -0.35 | 0.48 | -0.214 (inactive) | -0.201 | -0.134
CN(C)CCCC[C@@H]1NC(=O)[C@H]2C[C@@H](C(=O)NCCCCCCN)[C@@H](c3ccc(O)cc3)N2C1=O | 1.89 | 1.03 | 0.128 | 0.935 | 1.37 | 1.79 | 1.1 | 0.511 (inactive) | 1.52 | 1.09
COCCOC(=O)N1C(=O)[C@@]2(c3cc(C#CC4(O)CCCCCC4)ccc31)[C@H](c1ccc(OCCO)cc1)N1[C@H](c3ccccc3)[C@H](c3ccccc3)OC(=O)[C@H]1[C@@H]2C(=O)N1CCN(c2ncccn2)CC1 | -0.407 | 0.485 | -0.0242 | 0.612 | 1.03 | 1.09 | 0.966 | -0.254 (inactive) | 0.557 | -0.0645
CC(C)C(O)C1C=CC2C(=O)NC(=O)C2N1Nc1ccc(Cl)cc1Cl (stereo not given) | 0.889 | 0.206 | -0.0675 | -0.0108 | 0.514 | 1.98 | 1.16 | -0.903 (inactive) | 0.464 | -0.0645
